Measurements from PubChem BioAssay AID1745856 (National Center for Advancing Translational Sciences (NCATS), 2022).
About 270 (0.23%) of roughly 120,000 compounds were called active. About 5% were inconclusive and are not listed. The call rests on the fitted dose curve. Shown is part of a subset that was picked to be rich in actives. Where a call stands in place of a potency, no number is given.

assay: Primary qHTS Assay for Foot and Mouth Disease Virus Antivirals against NCGC Sytravon and CBC Compound Libraries: Firefly Luciferase Signal; conditions: FMDV antiviral cell assay; series mostly up to 57.5 µM; further: nearly all actives have a fitted effect of over 60% in size
Potency means the concentration at half of the fitted maximal effect.

Question: With CC(Oc1ccccc1F)C(=O)Nc1c(F)cccc1F (stereo not drawn) as the compound, how does the Potency read?
Answer: inactive

Question: For CCOc1ccccc1-c1nn2c(CN3CCCCC3)nnc2s1, which Potency is on record?
Answer: inactive

Question: With Fc1ccc(-c2ccc(CNCc3ccccc3)o2)cc1 as the compound, how does the Potency read?
Answer: inactive

Question: Which Potency does the source give for COC(=O)c1cccc(N=Cc2cc(Cl)ccc2O)c1 here?
Answer: inactive

Question: Which Potency does the source give for [O-]/[N+](=C\c1ccc2ccccc2n1)c1ccccc1 here?
Answer: inactive

Question: For CCCS(=O)(=O)c1ncc(Cl)c(C(=O)Nc2scc(-c3ccccc3)c2C(=O)OCC)n1, which Potency is on record?
Answer: inactive

Question: Which Potency does the source give for Cn1c(=O)[nH]c(=O)c2c(C(=O)O)cc(C3CC3)nc21 here?
Answer: inactive

Question: With CC(C)CNC(=O)COC(=O)Cc1nn(C)c(=O)c2ccccc12 as the compound, how does the Potency read?
Answer: inactive

Question: With Cc1ccccc1NC(=O)CSc1nc(C2CC2)n(-c2ccccc2)n1 as the compound, how does the Potency read?
Answer: inactive

Question: For COC(=O)CCCn1c(C)cc(C(=O)COC(=O)c2nccnc2N)c1C, which Potency is on record?
Answer: inactive

Question: Which Potency does the source give for Cn1cc2c(C(F)(F)F)cc(=O)n(CCC(=O)O)c2n1 here?
Answer: inactive

Question: With CCOc1ccc(N(Cc2ccccc2)C(=O)c2nc(S(C)(=O)=O)ncc2Cl)cc1 as the compound, how does the Potency read?
Answer: 22.4 µM (active)

Question: Which Potency does the source give for Cc1occc1-c1nnc(SCC(=O)N2c3ccccc3CC2C)o1 (stereo not drawn) here?
Answer: inactive

Question: With COc1ccc(-c2csc3c2NC(=O)CC3c2ccc(OCC(N)=O)c(OC)c2)cc1 (stereo not drawn) as the compound, how does the Potency read?
Answer: 3.98 µM (active)

Question: With Clc1ccc(CN2CCN(c3ncnc4nc[nH]c34)CC2)cc1 as the compound, how does the Potency read?
Answer: inactive

Question: Which Potency does the source give for CCOC(=O)c1cc(NCc2c(Cl)cccc2Cl)ccc1N1CCOCC1 here?
Answer: inactive

Question: For COc1ccccc1-c1nc(C#N)c(NCc2ccccc2)o1, which Potency is on record?
Answer: inactive

Question: With COc1nc2ccccc2nc1N1CCC(C(=O)Nc2ccccc2F)CC1 as the compound, how does the Potency read?
Answer: inactive

Question: For CCn1nc(C(=O)Nc2nnc(Cc3ccccc3)s2)c2ccccc2c1=O, which Potency is on record?
Answer: inactive

Question: With O=C(OCc1ccc(Cl)cc1Cl)c1c(F)cccc1F as the compound, how does the Potency read?
Answer: inactive

Question: For CCN(CC)c1ccc(NS(=O)(=O)c2cc(-c3cc(C)no3)ccc2C)c(C)c1, which Potency is on record?
Answer: inactive

Question: For CCOC(=O)c1cc(NC(=O)c2ccc(-c3ccccc3)cc2)ccc1N1CCOCC1, which Potency is on record?
Answer: inactive

Question: With CCOc1ccc(N(Cc2ccccc2)C(=O)c2nc(SCC)ncc2Cl)cc1 as the compound, how does the Potency read?
Answer: inactive

Question: For CCCc1cc(=O)oc2c(C)c(OCC(=O)OC(C)C)ccc12, which Potency is on record?
Answer: inactive

Question: With Cc1ccc(CCNC(=O)c2noc(C)c2Cn2nc(C)cc2C)cc1 as the compound, how does the Potency read?
Answer: inactive

Question: Which Potency does the source give for Cc1ccc(N2CCN(C(=O)c3nn(C)c4c3CCc3sccc3-4)CC2)c(C)c1 here?
Answer: inactive

Question: With CCc1cccc(CC)c1NC(=O)CC(C)(C(=O)O)c1ccccc1 (stereo not drawn) as the compound, how does the Potency read?
Answer: inactive

Question: Which Potency does the source give for COc1ccc(C23CC4CC(CC(C4)C2)C3)cc1C(=O)NC(c1ccccc1)c1ccccc1 here?
Answer: inactive

Question: Which Potency does the source give for Cc1nc2cc(NC(C)C(=O)Nc3cccc(Cl)c3Cl)ccc2o1 (stereo not drawn) here?
Answer: inactive

Question: With Cc1cccc(NC(=O)c2cc3cc(Br)ccc3oc2=O)c1 as the compound, how does the Potency read?
Answer: inactive

Question: For Cc1nn(CC(=O)NC(C)(C)C)c(C)c1S(=O)(=O)N1CCCC(C(=O)N2CCOCC2)C1 (stereo not drawn), which Potency is on record?
Answer: inactive

Question: Which Potency does the source give for CCSc1ncc(Cl)c(C(=O)Nc2cc(C)ccc2C)n1 here?
Answer: inactive

Question: For COc1ccc(C(=O)Nc2c(NCC3CCCCC3)c3ccccc3oc2=O)cc1OC, which Potency is on record?
Answer: inactive

Question: With COC(=O)c1ccc(CNC(=O)CCCNC(=O)C(C)(C)C)cc1 as the compound, how does the Potency read?
Answer: inactive

Question: With Cc1noc(C)c1CS(=O)(=O)c1ccc(Cl)cc1 as the compound, how does the Potency read?
Answer: inactive

Question: With CCOC(=O)C1=C(C)NC(=O)NC1c1ccc(C(=O)OC)cc1 (stereo not drawn) as the compound, how does the Potency read?
Answer: inactive

Question: Which Potency does the source give for CCCCn1c(=O)[nH]c(=O)c2c1nc(-c1ccc(OCC#N)c(OC)c1)n2C here?
Answer: inactive

Question: For Cc1ccc(C(=O)NC2CCSC2=O)cc1C (stereo not drawn), which Potency is on record?
Answer: inactive

Question: For COc1ccc(/C=C2\Oc3cc(OS(=O)(=O)c4ccc(C)cc4)ccc3C2=O)c(OC)c1OC, which Potency is on record?
Answer: inactive

Question: With O=C(Nc1ncn(Cc2ccc(Cl)cc2)n1)c1ccn(COc2ccc(F)cc2F)n1 as the compound, how does the Potency read?
Answer: inactive

Question: With O=S(Cc1ccccc1)Cc1cccc(F)c1 (stereo not drawn) as the compound, how does the Potency read?
Answer: inactive

Question: With Cc1c(Cl)cccc1N(CC(=O)Nc1c(C)n(C)n(-c2ccccc2)c1=O)S(C)(=O)=O as the compound, how does the Potency read?
Answer: inactive

Question: With COc1ccccc1Nc1cc(C(=O)NCCCN(C)C2CCCCC2)c2ccccc2n1 as the compound, how does the Potency read?
Answer: 28.2 µM (active)

Question: Which Potency does the source give for C(=N\N=C(c1ccccc1)c1ccccc1)/c1c[nH]c2ccccc12 here?
Answer: inactive

Question: With COc1ccc(-c2cc(C(=O)N3CCN(CC(=O)N4CCOCC4)CC3)c3ccccc3n2)cc1 as the compound, how does the Potency read?
Answer: inactive

Question: With Cc1nccn1CCc1nc2cc(NC(=O)C(C)C)ccc2n1C as the compound, how does the Potency read?
Answer: inactive

Question: With Cc1cc(=O)oc2cc(OCC(=O)Nc3ccc(S(=O)(=O)N4CCOCC4)cc3)ccc12 as the compound, how does the Potency read?
Answer: inactive

Question: Which Potency does the source give for Cc1cc(/C=C(/C#N)c2nc3ccccc3n2C)cc(C)c1O here?
Answer: inactive

Question: Which Potency does the source give for COc1ccccc1NC(=O)c1cc2ccccc2cc1OCC(N)=O here?
Answer: inactive

Question: For CCCn1c(NC(=O)c2oc3ccc(OC)cc3c2C)nc2ccccc21, which Potency is on record?
Answer: inactive

Question: With Cc1ccc(-c2ccc(CCC(=O)O)n2NC(=O)c2ccc(F)cc2)cc1 as the compound, how does the Potency read?
Answer: inactive

Question: Which Potency does the source give for O=C(Nc1cccc(I)c1)c1ccc2c3c(cccc13)CC2 here?
Answer: inactive

Question: Which Potency does the source give for COC1CC(OC2CCC3(C=O)[C@H]4CCC5(C)C(C6=CC(=O)OC6)CCC5(O)[C@@H]4CCC3(O)C2)OC(C)C1O (stereo partly drawn) here?
Answer: 0.282 µM (active)

Question: For COc1ccc2c(C)c(CC(=O)NCc3ccccc3Cl)c(=O)oc2c1, which Potency is on record?
Answer: inactive

Question: Which Potency does the source give for N#Cc1ccccc1N=Cc1ccc2ccccc2c1 here?
Answer: inactive

Question: For Cc1ccc(-c2cc(-c3ccccc3)c(C#N)c(SCCS(=O)Cc3ccccc3)n2)cc1 (stereo not drawn), which Potency is on record?
Answer: inactive

Question: Which Potency does the source give for O=C(Oc1ccc(Br)cc1)c1cnccn1 here?
Answer: inactive

Question: Which Potency does the source give for CCC1CN(S(=O)(=O)c2cc(-c3cc(C)no3)ccc2C)c2cc(C)ccc2O1 (stereo not drawn) here?
Answer: inactive

Question: Which Potency does the source give for CCOc1ccc(CN2CCC(N(C)Cc3ccccc3)CC2)cc1 here?
Answer: inactive

Question: Which Potency does the source give for CC(NC(=O)C(=O)Nc1cc(Cl)ccc1Cl)c1ccccc1 (stereo not drawn) here?
Answer: inactive

Question: For Cc1nc(NC(=O)C(C)Sc2nnc(-c3ccccc3F)n2CC(C)C)sc1C (stereo not drawn), which Potency is on record?
Answer: inactive

Question: For Cc1cc(C(F)(F)F)nn1Cc1nc2c3c4c(sc3ncn2n1)CCC4, which Potency is on record?
Answer: inactive

Question: With O=C(CN1CCN(C(=O)c2nn(Cc3ccccc3)c(=O)c3ccccc23)CC1)Nc1ccc(F)cc1 as the compound, how does the Potency read?
Answer: inactive

Question: With CC(Sc1nnc(CCC(N)=O)n1C1CC1)C(=O)c1c[nH]c2ccccc12 (stereo not drawn) as the compound, how does the Potency read?
Answer: inactive

Question: Which Potency does the source give for CCCC(=O)Nc1cccc(-c2cc3cc(F)ccc3[nH]2)c1 here?
Answer: inactive

Question: Which Potency does the source give for N#Cc1ccccc1NC(=O)c1cnc2ccccc2n1 here?
Answer: inactive

Question: Which Potency does the source give for CC(C(=O)Nc1cccc(C#N)c1)n1nnc(-c2cccc(C(F)(F)F)c2)n1 (stereo not drawn) here?
Answer: inactive

Question: Which Potency does the source give for CCCNc1c(NC(=O)Nc2ccccc2C)c(=O)oc2ccccc12 here?
Answer: inactive
